Compounds with a hit are over-represented: about 4.6% of the library has one in this group of screens.
tim10-1 inh = growth inhibitors of tim10-1 mutant yeast, primary screen, luminescence, uHTS; S. cerevisiae tim10-1 ts strain growth, BacTiter-Glo, 24 h; inhibition, % at 20 µM; hit rate 2.2% among 330,000;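 active = inhibition of at least 40%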;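 note: mutant grown at 25 °C; 0% = DMSO wells with yeast and 100% = wells holding no yeast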
SKKanGAS inh = S. pyogenes SKKanGAS growth inhibitors in kanamycin, primary screen, streptokinase expression inhibitor project, SKKanGAS strain, BacTiter-Glo luminescence; 6 h; inhibition, % at 7.5 µM; hit rate 1.3% among 300,000;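 active = mean replicate score, as percent of positive control median, at least 50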;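 note: strain carries kanamycin resistance gene driven by streptokinase promoter and grows in 40 µg/ml kanamycin; loss of luminescence reflects streptokinase promoter inhibition or plain growth inhibition; 0% = median of DMSO wells and 100% = positive control at its reference dose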
tim23-1 inh = growth inhibitors of tim23-1 mutant yeast, primary screen, luminescence, uHTS; hit rate 1.3% among 330,000; inhibition, % at 20 µM; S. cerevisiae tim23-1 growth, BacTiter-Glo luminescence, 24 h; AID 463212, 2010;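 active = growth inhibition of the mutant yeast at or above 50%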;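 note: temperature-sensitive mutant grown at 25 °C; plate controls were DMSO-treated mutant yeast for no effect and medium wells lacking yeast for full effect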
TIM10 inh = growth inhibitors of isogenic TIM10 control yeast, primary screen, counter-screen for tim10-1 yeast inhibitor project, luminescence, uHTS. S. cerevisiae TIM10 strain growth, BacTiter-Glo luminescence, 24 h. AID 463195, 2010. inhibition, % at 10 µM. hit rate 1.4% among 330,000;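 active = inhibition of 40% or more at the single tested concentration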;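 note: wild-type TIM10 isogenic control strain grown at permissive 25 °C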
NALP3 yeast inh = NALP3 inflammasome inhibitors in reconstituted yeast, primary screen, luminescence, uHTS; AID 2825, 2010; Yeast reconstituted NLRP3/ASC/caspase-1, beta-gal luminescence, 24 h; inhibition, % at 10 µM; hit rate 0.39% among 330,000;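 active = inhibition of 50% or more; inactive = inhibition below 50%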;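 note: plate controls were induced DMSO wells for no effect and uninduced yeast grown without galactose for full effect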
NALP3 confirm = NALP3 inhibitors retested in yeast, confirmation, luminescence, single concentration; AID 435006, 2010; hit rate 81% among 1,300; inhibition, % at 10 µM; yeast expressing human NALP3; shares compounds with NALP3 yeast inh; in the data active = inhibition above about 48%
Casp1 ASC ctr = CASP1-PYCARD signaling inhibition in yeast, confirmatory test, counterassay for NLRP3 inhibitor program, one-dose | shares compounds with NALP3 yeast inh | inhibition, % at 10 µM | hit rate 66% among 1,000 | yeast expressing Caspase-1-ASC, luminescence counter screen
NALP3 yeast rt = NALP3 inhibitors in yeast, repeat test, confirmation, luminescence, single concentration, retest; shares compounds with NALP3 yeast inh; yeast expressing human NALP3, luminescence read-out; inhibition, % at 10 µM; hit rate 53% among 1,000
* hit, by the source's call; . = no result shown. Cut-off read from the data, not from the text of the source, unless noted: active = inhibition above about 50%; inactive = the rest.

SMILES	tim10-1 inh	SKKanGAS inh	tim23-1 inh	TIM10 inh	NALP3 yeast inh	NALP3 confirm	Casp1 ASC ctr	NALP3 yeast rt
Cc1cc(C)cc(N(C(=O)CNC(=O)c2ccco2)C(C(=O)NC2CCCCC2)c2ccncc2)c1 (configuration not stated)	-9.5	-0.5	4.7	14.9	12.3	.	.	.
Cn1c(=NC(=O)COc2ccccc2)sc2ccccc21	-24.1	2.9	7.9	-6.9	59.8*	47.0	.	.
COc1cccc(C2C3=C(N=c4s/c(=C\c5ccc(O)cc5)c(=O)n42)c2ccccc2CC3)c1OC (configuration not stated)	16.5	11.1	14.6	16.1	15.2	.	.	.
CC(C)NC(=O)NC(=O)COc1c(F)c(F)cc(F)c1F	19.9	-14.5	21.5	12.0	-16.3	.	.	.
S=c1[nH]nc(Cc2sc(-c3ccccc3)nc2-c2ccccc2)o1	26.9	30.5	18.1	4.5	21.4	.	.	.
O=C(COC(=O)c1n[nH]c2ccccc12)NCCc1ccccc1	-12.3	.	-11.9	-22.8	14.7	.	.	.
Cc1nc(SCc2ccc(OCCC(C)C)cc2)n[nH]1	29.1	10.5	36.9	32.3	76.3*	83.5*	93.2*	89.2*
CS(=O)(=O)N(CC(=O)N1CCCC1)c1ccccc1Br	3.5	-0.7	2.9	-8.4	2.3	.	.	.
CCC(=O)N1CCN(c2ccccc2NC(=S)NC(=O)c2cccc([N+](=O)[O-])c2)CC1	33.4	2.6	17.8	19.0	11.7	.	.	.
CCOc1cc(C=O)ccc1OCCSc1ccc(C)cc1	0.0	0.8	16.5	-3.1	65.3*	69.5*	65.2*	39.4
COc1ccc(CN(C)S(=O)(=O)c2nnc(NC(=O)c3ccccc3)s2)cc1OC	-2.7	26.2	-3.4	-21.3	13.3	.	.	.
O=C(NC(=S)Nc1ccccc1)c1cc(-c2ccccc2)nc2ccccc12	33.2	12.5	20.6	35.6	16.9	.	.	.
CCCCCOc1ccc(CSc2n[nH]c(C)n2)cc1	31.8	11.5	33.9	25.6	63.8*	75.3*	70.2*	81.6*
C=CCc1c(C)nc(C)nc1N/N=C/c1ccccc1O	13.0	-5.3	37.6	35.1	55.5*	56.7*	37.8	54.5*
CC(=O)OCC(=O)C1CCC2C3CC=C4CC(O)CCC4(C)C3CCC12C (configuration not stated)	20.8	.	30.3	23.0	74.1*	80.7*	77.3*	65.9*
Cc1ccc(C(C)C)c(Oc2nnnn2-c2ccccc2)c1	-5.1	-8.7	27.1	8.8	-90.8	.	.	.
c1ccc(-n2ncc3c(N4CCCCC4)ncnc32)cc1	12.3	-0.5	43.3	-7.8	59.6*	60.7*	69.3*	60.8*
O=C1c2ccsc2SCCN1Cc1ccccc1Cl	3.3	7.9	2.7	-13.2	50.7*	56.5*	44.0	46.6
C/C(=N\N=C1\NC(=O)C(CC(=O)Nc2ccc(Cl)cc2)S1)c1ccco1 (configuration not stated)	7.1	-1.7	21.0	15.1	14.3	.	.	.
CC1Cc2nc(SCC(=O)OCc3ccccc3)n(C)c(=O)c2S1 (configuration not stated)	3.6	-0.3	6.7	-34.7	58.6*	69.7*	43.1	39.1
C=C(CC[C@@H](O)C(C)(C)O)[C@H]1CC[C@]2(C)[C@@H]1CCC1[C@@]3(C)CCC(=O)C(C)(C)C3CC[C@]12C (some centres not stated)	3.5	.	16.6	-8.8	54.4*	45.6	51.9*	37.5
Cc1ccccc1CN1CCSc2sccc2C1=O	1.1	-3.2	14.5	16.2	58.4*	37.0	37.1	38.4
O=[N+]([O-])c1cccnc1S(=O)(=O)c1ccccc1	22.3	4.5	9.2	-5.4	57.7*	63.1*	50.3*	38.8
O=S(=O)(c1ccccc1F)N1CCN(CCOc2ccccc2)CC1	20.2	.	38.5	13.0	-40.0	.	.	.
Nc1c(-c2ccccc2)cnn1-c1cccc(C(F)(F)F)c1	-24.8	21.2	-15.6	-41.4	59.6*	62.3*	61.9*	52.9*
SMILES	tim10-1 inh	SKKanGAS inh	tim23-1 inh	TIM10 inh	NALP3 yeast inh	NALP3 confirm	Casp1 ASC ctr	NALP3 yeast rt
CCOC(=O)c1sc(=S)n(-c2cc(OC)ccc2OC)c1N	-1.2	-11.3	16.8	2.5	97.5*	96.2*	71.1*	56.9*
Cc1ccc(-c2nc3ccccc3[nH]2)cc1NC(=O)c1ccc2c(c1)OCO2	-24.7	3.7	-10.3	-24.8	59.8*	59.3*	55.8*	59.0*
CC(C)Nc1ncnc2c1cnn2-c1ccccc1	-26.2	11.2	25.0	-18.3	58.2*	65.2*	37.8	35.5
COc1ccc(Nc2c(C)cccc2C)cc1	20.9	3.4	2.3	17.8	-105.3	-12.0	.	.
CCOc1ccc(C(=O)Nc2cc(-c3nc4ccccc4[nH]3)ccc2Cl)cc1[N+](=O)[O-]	27.3	14.6	13.1	12.2	77.9*	6.2	.	.
O=C1/C(=C/c2ccccn2)SC(=S)N1c1cccc(O)c1	23.0	2.9	8.9	22.9	81.3*	73.6*	79.5*	51.4*
O=C(NCCO)c1ccc2c3n(nc2c1)-c1ccccc1CO3	12.5	2.7	4.8	11.3	9.7	.	.	.
COc1ccccc1N1CCN(c2nccc(C)n2)CC1	12.3	13.7	26.3	-4.5	51.4*	62.6*	51.7*	39.5
COc1ccccc1N1C(=O)CC(Sc2nccc(C)n2)C1=O (configuration not stated)	-0.8	-2.9	8.2	1.8	10.8	.	.	.
COc1cc(/C=C(\C#N)C(=O)N2CCCCC2)ccc1O	32.8	2.8	33.5	18.2	6.3	.	.	.
CCOc1cc(C)c(S(=O)(=O)N2CCCC2)cc1C	1.4	5.9	13.5	5.6	82.9*	79.6*	90.4*	81.0*
Cc1ccc(CN(C)C(=O)CN2C(=O)NC(c3ccccc3)(c3ccccc3)C2=O)c(C)c1	10.3	.	37.7	16.6	18.1	.	.	.
CCOC(=O)c1sc(Nc2nc3c(F)cccc3s2)cc1C	-0.2	-1.9	-14.6	-12.0	19.4	.	.	.
O=C(NNC(=O)c1c(O)c2ccccc2[nH]c1=O)c1ccccc1Br	-22.7	8.7	33.3	19.7	57.4*	72.1*	47.4	47.3
COc1ccc(C(=O)CCNc2ccc(F)cc2)cc1	-29.2	-9.0	-3.7	-29.7	57.0*	30.9	.	.
CCN1CCN(c2oc(/C=C/c3ccccc3)nc2C#N)CC1	4.7	2.9	5.5	31.4	17.5	.	.	.
CC(NC(=O)CNC(=O)c1cccc(Cl)c1)c1ccccc1 (configuration not stated)	25.9	12.1	20.5	-1.5	6.7	.	.	.
CCc1ccccc1NC(=O)c1cc(-c2cccs2)on1	-25.8	2.6	1.1	-33.9	56.5*	65.0*	59.0*	59.8*
CN1/C(=C\C(=O)Nc2cccnc2)c2ccccc2CC1(C)C	1.9	-0.4	9.0	3.1	18.3	.	.	.
COc1ccc(N(C(=O)CNC(=O)c2cccs2)C(C(=O)NCC2CCCO2)c2ccccc2)cc1 (configuration not stated)	11.4	-3.9	4.9	-2.1	-1.3	.	.	.
